# Results from PubChem BioAssay.
# Unmarked numbers belong to inactive results. Activity calls are given as the source filed them. Unless noted, how the calls were made is not given here.
# Tested on: not listed separately
# Assay: human hepatoma cell viability loss – ATP luminescence, cytotoxicity control for P. falciparum antimalarial project, primary screen (AID 2303;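 active means inhibition above 50%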;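 further: 0% = DMSO wells and 100% = digitonin-killed cells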)
# Conditions: HepG2 viability, 24-48 h, at 10 µM, active compounds read high
row,Compound,inhibition
1,CCN(CC)CCNc1nc(C=Cc2ccc(Cl)cc2)nc2cc3ccccc3cc12,83% (active)
2,O=C(N[C@@H](CC1CCCCC1)C(=O)NCCN1CCOCC1)c1ccc(O)c(-c2ccc(Cl)c(Cl)c2)c1,-3%
3,COC[C@H]1CCCN1Cc1ccc(-c2ccc(-c3nc4ccccc4[nH]3)s2)cc1,18%
4,CN(C)CCOc1ccc(N2CCN(CCCCNC(=O)c3ccc(/C=C/c4cc(Cl)cc(Cl)c4)cc3)CC2)cc1,97% (active)
5,Cc1ccc(Cn2cnc3cc(C(=O)Nc4ccc(-c5ccc(CN(C)C)cc5)cc4)ccc3c2=O)o1,43%
6,COc1cc2c(cc1N(C(C)C)S(=O)(=O)c1sc3ccc(Cl)cc3c1C)CCNCC2,98% (active)
7,Cc1cc(-c2c[nH]c3ncc(-c4cccc5ncccc45)cc23)ccc1C(=O)O,31%
8,O=C(N[C@@H](Cc1ccccc1)[C@H](O)CNC1CCCc2ccccc21)c1cc(C2CCCC2)cc(N2CCCC2=O)c1 (stereo partly specified),31%
9,O=C(NC(CCCN1CCC2(CC1)OCc1ccccc12)c1ccc(Cl)c(Cl)c1)c1cc(C(F)(F)F)cc(C(F)(F)F)c1 (stereo unspecified),55% (active)
10,CN(C(=O)/C=C/c1cc(C(F)(F)F)ccc1F)C1CCN(CCCCCNC(=O)/C=C/c2ccc(Cl)c(Cl)c2)CC1,71% (active)
11,Cc1[nH]c(C)c(-c2ccc(OCc3ccccc3C(F)(F)F)nc2)c(=O)c1Br,35%
12,CCCCOC(=O)C1=C(C)NC2=C(C(=O)CC(c3ccc(OC)c(OC)c3)C2)C1c1ccc(O)cc1 (stereo unspecified),-6%
13,Cc1ccc(C)c(Cn2ccc3nc(N)nc(N)c32)c1,65% (active)
14,CCOC(=O)c1ccc(NC(=O)N[C@@H](Cc2ccccc2)C(=O)NC2CCN(Cc3ccc(OCCCN(C)C)cc3)C2)cc1 (stereo partly specified),5%
15,COc1ccc(NC2=C(c3ccccc3)C(=O)c3ccccc32)cn1,-9%
16,NC(=NC1CC1)c1ccc2nc(CCCCCc3nc4ccc(C(N)=NC5CC5)cc4[nH]3)[nH]c2c1,-3%

row,Compound,inhibition
1,CCNc1cc(C)nc(Nc2ccc(NC(=O)c3ccco3)cc2)n1,24%
2,Cn1cncc1C(=O)Nc1cccc(-c2cccc(-c3nc4ccc(F)cc4[nH]3)c2)c1,16%
3,Cc1ccccc1N1CCN(c2ccc(C(=O)Nc3ccccc3)cn2)CC1,44%
4,CN(C)Cc1cc2c(O)c(Cc3ccccc3)ccc2o1,3%
5,COc1ccc(-c2nc3c(N)nc(N)nc3nc2-c2ccccc2Cl)cc1 (tested in a mixture with another compound),45%
6,COc1ccccc1/C=C/C(=O)NCCC1CCN(CCCCCNC(=O)/C=C/c2ccc(Cl)c(Cl)c2)CC1,34%
7,O=C(Nc1cccc(-c2cccc(-c3nc4ccc(F)cc4[nH]3)c2)c1)c1ccncc1,28%
8,CC(C)CNC(=O)c1cncc(-c2ccc(CNC3Cc4ccccc4C3)cc2)c1,5%
9,CC(C)n1cc2c(ccc3nc(N)nc(N)c32)n1,65% (active)
10,O=C(/C=C/c1ccc(Cl)c(Cl)c1)NCCCCCN1CCCC(CNC(=O)/C=C/c2ccccc2)C1 (stereo unspecified),37%
11,COc1cc2ncnc(Nc3ccc4nc(-c5ccccc5)[nH]c4c3)c2cc1OC,15%
12,COC(=O)C(Cc1ccccc1)NC(=O)NC1CCN(c2ccnc(Nc3ccc(F)cc3)n2)C1 (stereo unspecified),0%
13,CCC[C@@H]([C@@H](Cc1ccc(C)s1)C(=O)N[C@@H](CNC(C)=O)C(=O)Nc1nccs1)N(O)C=O,-1%
14,N#Cc1ccc2c(c1)CCN(CCC1CCC(NC(=O)c3cc4cccc(Cl)c4[nH]3)CC1)CC2 (stereo unspecified),34%
15,CC(=O)c1cccc(NC(=O)NC2CCN(CCCCCNC(=O)/C=C/c3ccc(Cl)c(Cl)c3)CC2)c1,7%

# Target: L-lactate dehydrogenase (Plasmodium falciparum (isolate CDC / Honduras)) (UniProt Q27743)
# Sequence (Q27743 whole entry, looked up): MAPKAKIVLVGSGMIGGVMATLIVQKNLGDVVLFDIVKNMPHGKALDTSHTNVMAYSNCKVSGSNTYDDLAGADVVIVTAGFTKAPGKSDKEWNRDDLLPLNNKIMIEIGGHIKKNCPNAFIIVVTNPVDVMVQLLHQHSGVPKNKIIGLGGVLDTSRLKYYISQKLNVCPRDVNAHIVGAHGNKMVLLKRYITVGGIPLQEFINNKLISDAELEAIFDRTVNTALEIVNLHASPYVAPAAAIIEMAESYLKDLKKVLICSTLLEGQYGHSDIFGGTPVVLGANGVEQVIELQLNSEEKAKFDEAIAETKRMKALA
# Assay: PfLDH activity inhibition – cell lysate, 3D7 strain, counter-screen for P. falciparum growth inhibition project (AID 2304);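 further: 0% = vehicle and 100% = reference inhibitor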
# Conditions: P. falciparum 3D7 crude extract, LDH APAD/NBT absorbance; at 2 µM; active compounds read high
row,Compound,inhibition
1,O=C(NCCCCN1CCC(c2c[nH]c3ccc(-c4ccccc4)cc23)CC1)c1ccc(-c2ccccc2)cc1,3%
2,O=C(CC1SC(N2N=C(c3cccs3)CC2c2ccccc2)=NC1=O)Nc1ccc(Cl)cc1 (stereo unspecified),2%
3,N#Cc1cccc(NC(=O)c2cccc(S(=O)(=O)NC3CCN(CC4CCCCC4)C3)c2)c1 (stereo unspecified),1%
4,CCOc1cc(C(C)C)ccc1N1CCN(CCCCNC(=O)c2ccc(NC(=O)c3ccc(Cl)cc3)cc2)CC1,4%
5,COc1ccccc1-c1cccc2c(NC(=O)Nc3ccc4nccc(N5CCN(C)CC5)c4c3)ccnc12,5%
6,C=C(C)Cn1cc(C2CCN(CCCCNC(=O)c3sc(-c4ccc(Cl)cc4Cl)nc3CO)CC2)c2ccccc21,4%
7,O=[N+]([O-])c1cccc(NC(=S)N2CCCN(Cc3ccc(C(F)(F)F)cc3)CC2)c1,0%
8,COc1ccc2nc(C)cc(NCc3cccc4ccccc34)c2c1,-7%
9,O=C(Nc1ccc(Oc2ccccc2)cc1)N(CCN1CCCC1)Cc1ccc(-c2ccc(CN3CCNCC3)cc2)cc1,-2%
10,CCN(CC)CCNc1nc(C=Cc2ccc(Cl)cc2)nc2cc3ccccc3cc12,-3%
11,O=C(N[C@@H](CC1CCCCC1)C(=O)NCCN1CCOCC1)c1ccc(O)c(-c2ccc(Cl)c(Cl)c2)c1,3%
12,COC[C@H]1CCCN1Cc1ccc(-c2ccc(-c3nc4ccccc4[nH]3)s2)cc1,-2%
13,CN(C)CCOc1ccc(N2CCN(CCCCNC(=O)c3ccc(/C=C/c4cc(Cl)cc(Cl)c4)cc3)CC2)cc1,1%
14,Cc1ccc(Cn2cnc3cc(C(=O)Nc4ccc(-c5ccc(CN(C)C)cc5)cc4)ccc3c2=O)o1,-1%
15,COc1cc2c(cc1N(C(C)C)S(=O)(=O)c1sc3ccc(Cl)cc3c1C)CCNCC2,-3%
16,Cc1cc(-c2c[nH]c3ncc(-c4cccc5ncccc45)cc23)ccc1C(=O)O,-7%
17,O=C(N[C@@H](Cc1ccccc1)[C@H](O)CNC1CCCc2ccccc21)c1cc(C2CCCC2)cc(N2CCCC2=O)c1 (stereo partly specified),-7%
18,O=C(NC(CCCN1CCC2(CC1)OCc1ccccc12)c1ccc(Cl)c(Cl)c1)c1cc(C(F)(F)F)cc(C(F)(F)F)c1 (stereo unspecified),5%
19,CN(C(=O)/C=C/c1cc(C(F)(F)F)ccc1F)C1CCN(CCCCCNC(=O)/C=C/c2ccc(Cl)c(Cl)c2)CC1,3%
20,Cc1[nH]c(C)c(-c2ccc(OCc3ccccc3C(F)(F)F)nc2)c(=O)c1Br,-6%

row,Compound,inhibition
1,CCCCOC(=O)C1=C(C)NC2=C(C(=O)CC(c3ccc(OC)c(OC)c3)C2)C1c1ccc(O)cc1 (stereo unspecified),2%
2,Cc1ccc(C)c(Cn2ccc3nc(N)nc(N)c32)c1,-1%
3,CCOC(=O)c1ccc(NC(=O)N[C@@H](Cc2ccccc2)C(=O)NC2CCN(Cc3ccc(OCCCN(C)C)cc3)C2)cc1 (stereo partly specified),0%
4,COc1ccc(NC2=C(c3ccccc3)C(=O)c3ccccc32)cn1,2%
5,NC(=NC1CC1)c1ccc2nc(CCCCCc3nc4ccc(C(N)=NC5CC5)cc4[nH]3)[nH]c2c1,2%
6,CCNc1cc(C)nc(Nc2ccc(NC(=O)c3ccco3)cc2)n1,-2%
7,Cn1cncc1C(=O)Nc1cccc(-c2cccc(-c3nc4ccc(F)cc4[nH]3)c2)c1,3%
8,Cc1ccccc1N1CCN(c2ccc(C(=O)Nc3ccccc3)cn2)CC1,-5%
9,CN(C)Cc1cc2c(O)c(Cc3ccccc3)ccc2o1,-8%
10,COc1ccc(-c2nc3c(N)nc(N)nc3nc2-c2ccccc2Cl)cc1 (tested in a mixture with another compound),-2%
11,COc1ccccc1/C=C/C(=O)NCCC1CCN(CCCCCNC(=O)/C=C/c2ccc(Cl)c(Cl)c2)CC1,-4%
12,O=C(Nc1cccc(-c2cccc(-c3nc4ccc(F)cc4[nH]3)c2)c1)c1ccncc1,-3%
13,CC(C)CNC(=O)c1cncc(-c2ccc(CNC3Cc4ccccc4C3)cc2)c1,0%
14,CC(C)n1cc2c(ccc3nc(N)nc(N)c32)n1,1%
15,O=C(/C=C/c1ccc(Cl)c(Cl)c1)NCCCCCN1CCCC(CNC(=O)/C=C/c2ccccc2)C1 (stereo unspecified),-7%
16,COc1cc2ncnc(Nc3ccc4nc(-c5ccccc5)[nH]c4c3)c2cc1OC,-5%
17,COC(=O)C(Cc1ccccc1)NC(=O)NC1CCN(c2ccnc(Nc3ccc(F)cc3)n2)C1 (stereo unspecified),-3%
18,CCC[C@@H]([C@@H](Cc1ccc(C)s1)C(=O)N[C@@H](CNC(C)=O)C(=O)Nc1nccs1)N(O)C=O,2%
19,N#Cc1ccc2c(c1)CCN(CCC1CCC(NC(=O)c3cc4cccc(Cl)c4[nH]3)CC1)CC2 (stereo unspecified),0%
20,CC(=O)c1cccc(NC(=O)NC2CCN(CCCCCNC(=O)/C=C/c3ccc(Cl)c(Cl)c3)CC2)c1,1%
